In the library only some 1.1% were active in any assay of this set; here they are far more common.
PKA-R2B activ: activates the human PKA-R2B holoenzyme complex; AID 504700; hit rate 0.079% among 340,000; activation, % at 11.4 µM; PKA-R2B holoenzyme dissociation, Cy5-IP20 fluorescence polarization; R2B truncated from residue 108, S112A mutant; 0% DMSO only, 100% 113 µM cGMP; P22694+P31323;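 active means activation above a cutoff set at the mean over all compounds plus 3 SD, cut at about 18% in these data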;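 further: higher means more holoenzyme dissociation and a rise in polarization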
MsrA act: activates bovine MsrA enzyme; activation, % at 10.6 µM; hit rate 0.3% among 360,000; AID 602163; purified bovine MsrA, absorbance read-out; in the data active means activation above about 7.5%;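 further: 0% = vehicle and 100% = reference activator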
PKA-R1A activ: PKA-R1A complex activation. P00514+P68181. PKA-R1A dissociation, Cy5-IP20 fluorescence polarization; scaled: DMSO 0%, 113 µM cGMP 100%. activation, % at 11.4 µM. hit rate 0.083% among 340,000;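 active means percent activation above the mean of all tested compounds plus 3 SD, cut at about 19% in these data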;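 further: higher means more PKAc released from R1A so a rise in polarization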
MsrA inh: inhibitors of bovine MsrA | purified bovine MsrA, absorbance read-out | inhibition, % at 15.5 µM | hit rate 0.75% among 360,000; in the data active means inhibition above about 4.5%;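 further: 0% = vehicle wells with enzyme and 100% = reference inhibitor wells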
R1A FP artifact: FP assay interference, PKA-R1A counter-screen. hit rate 7% among 280. activation, % at 11.4 µM. shares compounds with PKA-R1A activ. Cy5-IP20 peptide alone, fluorescence polarization artifact counterscreen. AID 504799;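 active means mean activation over triplicate runs exceeds the adjusted cutoff derived for the parent primary screen, cut at about 19% in these data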;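 further: no PKA protein present so any polarization rise reflects compound interference; 0% = tracer peptide mix alone and 100% = mix with added PKA catalytic subunit; higher means stronger polarization artifact and likely false positive in parent screen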
PKA-R1A confirm: PKA-R1A complex activation, confirmation; activation, % at 11.4 µM; hit rate 9% among 280; shares compounds with PKA-R1A activ; Cy5-IP20 fluorescence polarization, PKA-R1A holoenzyme dissociation;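 active means mean activation over replicate wells exceeds the adjusted hit threshold taken from the earlier primary screen, cut at about 20% in these data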;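 further: 0% = holoenzyme mix with DMSO only and 100% = cGMP-activated control wells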
Target sequence (P00514 whole entry, looked up): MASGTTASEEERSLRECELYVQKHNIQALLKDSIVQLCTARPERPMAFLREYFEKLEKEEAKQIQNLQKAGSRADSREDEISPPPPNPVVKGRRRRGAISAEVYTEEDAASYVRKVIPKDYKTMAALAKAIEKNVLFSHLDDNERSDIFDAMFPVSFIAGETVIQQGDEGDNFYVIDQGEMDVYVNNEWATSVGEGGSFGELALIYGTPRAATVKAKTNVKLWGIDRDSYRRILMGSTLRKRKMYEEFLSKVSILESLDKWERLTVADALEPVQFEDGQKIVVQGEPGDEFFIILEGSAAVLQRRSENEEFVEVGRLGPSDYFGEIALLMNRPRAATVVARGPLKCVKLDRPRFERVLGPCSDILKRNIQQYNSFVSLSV
* marks the source's active call; other numbers are inactive results.

Cc1cc(NCCO)nc(-n2nc(C)cc2C)n1 was read as PKA-R2B activ 8, MsrA act -3, PKA-R1A activ 22*, MsrA inh 0, R1A FP artifact -3 and PKA-R1A confirm -1.
Screening CCCCn1nnnc1C(c1ccccc1)N1CCN(c2c(Cl)cncc2Cl)CC1 (stereo unspecified) returned MsrA act -2 and MsrA inh 0.
Screening CCN(CC)CCOC(=O)C(Cc1ccco1)Cc1cccc2ccccc12 (stereo unspecified) returned PKA-R2B activ -3, MsrA act -1, PKA-R1A activ 24*, MsrA inh -1, R1A FP artifact 1 and PKA-R1A confirm 0.
Screening COc1ccc(/C=C/C(=O)Nc2cc(C)on2)cc1 returned PKA-R2B activ 0, MsrA act -4, PKA-R1A activ 0 and MsrA inh 0.
`COC(=O)N1Cc2ccnnc2CC1c1ccccc1-c1ccccc1` (stereo unspecified) gave MsrA inh 0.
`O=C(N/N=C\c1ccc(Cl)s1)c1cccs1` gave PKA-R2B activ -9, MsrA act -5, PKA-R1A activ 20*, MsrA inh 3, R1A FP artifact -3 and PKA-R1A confirm 3.
NC(=O)CC(NC(=O)c1ccccc1)c1ccc(N2CCC(Cc3ccccc3)CC2)c([N+](=O)[O-])c1 (stereo unspecified) was read as PKA-R2B activ -9, MsrA act -1, PKA-R1A activ 8 and MsrA inh -1.
Screening O=C(NCCN1CCC(n2c(=O)[nH]c3ccccc32)CC1)c1cccs1 returned MsrA act -8 and MsrA inh 1.
`Cc1cccc(NS(=O)(=O)c2ccc(Oc3ccccc3)cc2)n1` gave PKA-R2B activ -5, MsrA act 0, PKA-R1A activ 20*, MsrA inh 1, R1A FP artifact 3 and PKA-R1A confirm 3.
Cc1cc(C)c(S(=O)(=O)Cc2ccccc2)c(=O)[nH]1 was read as PKA-R2B activ -4, MsrA act -13, PKA-R1A activ 21*, MsrA inh -1, R1A FP artifact 6 and PKA-R1A confirm 5.
Screening CCc1noc(C)c1C(=O)N(CC)CC(=O)Nc1cc(Cl)ccc1C returned PKA-R2B activ 1, MsrA act 0, PKA-R1A activ 19*, MsrA inh 0, R1A FP artifact 3 and PKA-R1A confirm 3.
Cc1ccc(CNc2ncnc3c2cnn3C2CCCCO2)cc1 (stereo unspecified) was read as PKA-R2B activ -16, MsrA act -7, PKA-R1A activ -6 and MsrA inh 0.
CCCCS(=O)(=O)N1CCCc2nc(-c3ccc(OC)cc3)ccc21 was read as MsrA inh 0.
Screening O=S(=O)(Nc1cc(C(F)(F)F)ccc1N1CCOCC1)c1ccc2ccccc2c1 returned PKA-R2B activ -17, MsrA act 1, PKA-R1A activ -9 and MsrA inh 1.
`C=CCN1C(=O)c2n[nH]c(C(C)C)c2C1c1ccc(C)cc1` (stereo unspecified) gave MsrA inh 2.
For Nc1ccc(Oc2ccc([N+](=O)[O-])cc2[N+](=O)[O-])cc1 the results were PKA-R2B activ 0, MsrA act -12, PKA-R1A activ -4 and MsrA inh 1.
CC#CC(=O)N1CCC(C(=O)Nc2ccc(Oc3ccccc3)nc2)CC1 was read as PKA-R2B activ 5, MsrA act -2, PKA-R1A activ -5 and MsrA inh 2.
O=c1cc(-c2ccc(O)cc2)oc2ccccc12 was read as PKA-R2B activ -5, MsrA act -4, PKA-R1A activ -9 and MsrA inh 3.
Cc1cc(=O)[nH]c(NN=Cc2c(Cl)cccc2Cl)n1 was read as PKA-R2B activ -2, MsrA act 5, PKA-R1A activ 4 and MsrA inh 1.
Screening COc1ccc(C)cc1NC(=O)CSc1nnc(CC(=O)Nc2cccc(C(F)(F)F)c2)n1C returned PKA-R2B activ -5, MsrA act -7, PKA-R1A activ 23*, MsrA inh 1, R1A FP artifact 5 and PKA-R1A confirm -1.
Screening COCCN1CCCc2nc(-c3ccc(F)cc3)ccc21 returned MsrA inh 0.
COC(=O)c1cc2c(c3c4cc(C)ccc4n(S(=O)(=O)c4ccc(OC)cc4)c13)C(=O)N(C)C2 was read as MsrA inh 1.
COc1ccccc1N1CCN(C(=O)c2cc(S(=O)(=O)N3CCOCC3)ccc2C)CC1 was read as PKA-R2B activ -1, MsrA act -3, PKA-R1A activ 19*, MsrA inh 1, R1A FP artifact -2 and PKA-R1A confirm 0.
For Cc1cccc2nc(-c3ccccc3)c(-c3ccc(CN4CCC(n5cc(-c6ccccc6)[nH]c5=O)CC4)cc3)nc12 the results were MsrA inh 1.
Screening Cc1ccc(S(=O)(=O)NC(=O)NC(C)Cc2ccccc2)cc1 (stereo unspecified) returned PKA-R2B activ 2, MsrA act -4, PKA-R1A activ 22*, MsrA inh 0, R1A FP artifact 0 and PKA-R1A confirm -1.
For CCOC(=O)c1cc(C)sc1NC(=O)c1ccc(Cl)s1 the results were PKA-R2B activ 0, MsrA act -6, PKA-R1A activ 20*, MsrA inh 0, R1A FP artifact 1 and PKA-R1A confirm -2.
For COc1ccc(-c2cc3nc(C)c(CCC(=O)NCc4ccco4)c(C)n3n2)c(OC)c1 the results were PKA-R2B activ -7, MsrA act 0, PKA-R1A activ 4 and MsrA inh 1.
COC(=O)CNC(=O)COc1ccccc1 was read as PKA-R2B activ 4, MsrA act -12, PKA-R1A activ 20*, MsrA inh -1, R1A FP artifact -3 and PKA-R1A confirm -1.
COCC(=O)Nc1ccc2c(c1)[C@H]1C[C@@H](CC(=O)NCC3CC3)O[C@H](CO)[C@H]1O2 was read as MsrA inh 0.
Screening C/C(CC(=O)Nc1ccccn1)=N\NC(=O)c1cnccn1 returned PKA-R2B activ 7, MsrA act -3, PKA-R1A activ 19*, MsrA inh 1, R1A FP artifact 3 and PKA-R1A confirm 0.
Screening CCCC(=O)Nc1nnc(SCC(=O)N2CCCCC2)s1 returned PKA-R2B activ 1, MsrA act 2, PKA-R1A activ 19*, MsrA inh 0, R1A FP artifact -1 and PKA-R1A confirm -1.
For CN1CCN(C(=O)/C(=C/c2ccc(F)cc2)NC(=O)c2ccccc2)CC1 the results were PKA-R2B activ -7, MsrA act -2, PKA-R1A activ -1 and MsrA inh 0.

Source: PubChem (The Scripps Research Institute Molecular Screening Center)
